Sampled rows, rich in hits. Any-hit rate of the full collection: about 21%.
Shiga inhibitor = blocks Shiga toxin action in Vero cells | Vero cells, Shiga toxin protein synthesis inhibition reporter | AID 2315 | actives 9.2% (n = 290,000) | inhibition, % at 38.7 µM; in the data active = inhibition mostly above about 28%, no sharp cut-off; inactive = mostly below about 43%; also: 0% is about no effect
Pf growth 96h = P. falciparum growth inhibition at 96 hour, primary screen for plastid delayed-death inhibitors. P. falciparum luciferase reporter growth, 96 h. Potency, µM (top dose mostly 28.7 µM), without a hit: at the top dose activity change, negative = inhibition, actives largely listed as inhibitors. actives 6.9% (n = 320,000); also: potency is read from the fitted curve at half-maximal effect; % is scaled to controls: 0 for no effect and ±100 for the full control effect
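Parasite growth measured via integrated firefly luciferase reporter in P. falciparum. Infected erythrocytes at 2% hematocrit, 0.05% parasitemia final were treated 96 hours at 37 C under 5% CO2, and luminescence was read.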
NS1 inh = influenza NS1 inhibition | AID 2326 | actives 0.4% (n = 270,000) | Potency, µM (top dose mostly 46.1 µM), without a hit: at the highest dose activity, positive = more growth; calls by dose curve; also: potency is read from the fitted curve at half-maximal effect; actives are rising curves; nearly all actives have a fitted effect of over 50% in size
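Recovery from NS1-induced slow growth read by OD600 in budding yeast switched to galactose assay medium (pH 6.0, -URA) at 1:100 dilution. Compound 23 nl per well; the matching strain lacking NS1 serves as control.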
Cycloheximide cs = counter-screen for Shiga toxin inhibitors: cycloheximide protein synthesis inhibition; cell reporter, cycloheximide protein synthesis inhibition counterscreen; max response, %; AID 2314; actives 12% (n = 300,000); in the data active = max response mostly above about 13%, no sharp cut-off; inactive = mostly below about 14%; also: read at 38.3 µM for the half of the compounds with a filed dose; 0% is about no effect
Pf growth 48h = inhibits P. falciparum growth in the first generation, 48 h; P. falciparum luciferase growth in erythrocytes, 48 h; Potency, µM (highest dose often 28.7 µM), for the others: at the top dose activity change, negative = inhibition, most hits filed as inhibitors; actives 5.9% (n = 310,000); also: potency is read from the fitted curve at half-maximal effect; % is scaled to controls: 0 for no effect and ±100 for the full control effect
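A one-generation exposure of luciferase-tagged malaria parasites in RPMI 1640/Albumax erythrocyte culture, 37 C and 5% CO2. Inhibition is inferred from decreased luminescence after adding detection reagent.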
Numbers without * were called inactive; u = inconclusive; x = no result shown. Unless noted, calls follow the shape of the dose curve; as a rule, active = well fitted inhibition curve with a large enough effect; inconclusive = small, poorly fitted or top-dose-only effect, or another doubt; inactive = no such curve, though single readings can be large or run the other way.

SMILES	Shiga inhibitor	Pf growth 96h	NS1 inh	Cycloheximide cs	Pf growth 48h
CC(C)N1CCN(Cc2ccoc2)CC1CCO (centres undefined)	-7.1	u	5.4%	-3.9	0.0%
O=C(COc1ccc(Br)cc1)N1CCC(c2ccccc2)C1 (centres undefined)	74.6	-0.8%	-24.7%	23.0*	-1.7%
Cc1ccc(C2=NS(=O)(=O)N(C)C(C(=O)Nc3ccc4c(c3)OCO4)=C2)cc1	17.7*	5.1%	11.7%	18.1*	2.4%
COc1cc(/C=C(\C#N)C(=O)Nc2cccc(C(=O)O)c2)ccc1OCc1ccc(F)cc1	61.5*	26.0%	9.3%	25.4*	-3.1%
O=[N+]([O-])c1ccc(/C=N/Nc2nc(NCc3ccccc3)nc(N3CCOCC3)n2)cc1	-7.7	16.4%	x	7.3	13.1µM*
CCN1CCN(C(=O)/C=C/c2ccc3c(c2)OCO3)CC1	18.7	-15.7%	-2.7%	15.9	15.8%
COc1ccc(Cn2nnnc2C(c2cc3cc(C)ccc3[nH]c2=O)N2CCOCC2)cc1 (centres undefined)	-3.4	x	-10.1%	-2.3	-32.8%
CC(C)(C)OC(=O)N1CCN(C(=O)c2[nH]cnc2C(=O)N[C@@H](Cc2ccccc2)C(=O)OCc2ccccc2)CC1	10.7	u	-34.8%	5.8	u
O=C(c1cc2ccccc2oc1=O)N1CCN(c2ncccn2)CC1	85.7*	-55.7%	-4.1%	33.9*	x
Cc1onc(-c2c(F)cccc2Cl)c1C(=O)Nc1nc2c(s1)CCCC2	4.3	24.1%	0.5%	5.6	u
CCC(C)c1ccc(NC(=O)c2ccco2)cc1 (centres undefined)	40.0	u	-139.6%	25.7*	153.9%
COc1ccccc1CNC(=O)Cn1cccc1C(=O)c1ccccc1	48.3*	14.5%	-5.9%	27.5	18.7%
CC(=O)c1ccc(N2C(=NC(=O)C3CCCO3)SC3CS(=O)(=O)CC32)cc1 (centres undefined)	-7.6	1.7%	-8.7%	-2.4	-2.0%
O=C(Cc1ccccc1)Nc1ccc(F)cc1	-3.6	38.4%	-3.3%	2.5	25.7%
O=C(O)Cc1sc(NCc2ccco2)nc1-c1ccccc1	17.9	-4.5%	2.5%	7.8	-11.3%
CC1CN(S(=O)(=O)c2ccc(C(=O)Nc3nnc(-c4ccco4)o3)cc2)CC(C)O1 (centres undefined)	-8.3	u	-7.5%	-1.6	u
COc1cc(-c2nc(CN(C)C(C)c3ccncn3)c(C)o2)ccc1F (centres undefined)	-4.0	34.4%	0.7%	-2.7	u
CC(/C=C/c1ccccc1)=N/NC(=O)C(O)c1ccccc1 (centres undefined)	45.1*	-18.2%	-6.1%	9.6	31.0%
O=C(NNC(=O)c1ccccc1F)c1ccco1	40.3*	-10.7%	3.3%	13.6	71.1%
COc1cc(C(=O)NCCc2cc3c(OC)ccc(OC)c3[nH]c2=O)cc(OC)c1OC	-2.6	u	x	8.8	u
COc1c(Cl)cccc1-c1cn2ccccc2n1	56.6	295.9%	-60.5%	34.9*	169.4%
Cc1ccc(NC(=O)CNC(=O)c2cccc(C)c2)nc1	x	70.7%	x	x	48.6%
COc1ccc(-n2cc(CNCCCn3ccnc3)c(-c3ccccc3Cl)n2)cc1	-5.9	20.0%	1.2%	0.5	1.47µM*
O=C1[C@H]2[C@@H](c3ccc(F)cc3)N3C(=O)N(c4ccc(Br)cc4)C(=O)[C@@]3(Cc3ccc(Cl)cc3)[C@H]2C(=O)N1C1CCCCC1	7.6	3.29µM*	u	-1.9	u
Cc1cc(NCc2ccccn2)n2nc(C)c(-c3ccc(Cl)cc3)c2n1	-12.6	2.94µM*	-3.5%	5.2	1.65µM*
SMILES	Shiga inhibitor	Pf growth 96h	NS1 inh	Cycloheximide cs	Pf growth 48h
Cc1cccc(C(=O)NNC(=O)C23CC4CC(CC(C4)C2)C3)c1O	82.1	-14.4%	-11.3%	14.0*	9.3%
O=[N+]([O-])c1cccc(-c2ccc(/C=N/NC(=S)Nc3ccccc3)o2)c1	16.2	3.2%	15.5%	13.8*	u
Cc1ccn2cc(CSc3ccccc3)nc2c1	111.2*	x	-21.6%	47.1*	175.0%
CN(C(=O)C1CCCO1)c1nnc(-c2ccncc2)s1 (centres undefined)	-4.4	217.2%	-9.4%	10.1	20.2%
COC(=O)c1ccc2nc(C(F)(F)F)[nH]c2c1	11.0	31.5%	-14.0%	16.8*	-14.0%
CN(CC(=O)NCc1ccccc1)Cc1ccc(Cl)cc1	-5.8	6.3%	4.7%	1.8	-13.0%
O=C(Nc1ccc(Cl)cc1)c1ccco1	55.3	5.22µM*	-21.3%	33.5*	131.4%
COc1cc(CNc2ccc(N3CCOCC3)cc2)cc(Br)c1OC	1.2	14.0%	3.5%	-1.8	-3.4%
O=S(=O)(c1ccccc1)N1CCN(C(=S)NCCc2ccccc2)CC1	-11.5	u	-2.3%	-2.9	u
